Compound activity (PubChem)
This is a sample that favours compounds with a hit; in the whole collection about 1.5% have one here.
eIF4H inh – human eIF4H binding inhibitors, primary screen, translation initiation inhibitor project, biochemical, uHTS, fluorescence polarization | hit rate 0.94% among 290,000 | inhibition, % at 35 µM | eIF4H fluorescence polarization binding assay | Eukaryotic translation initiation factor 4H (Homo sapiens), Q15056;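 also: calls also rest on retests at 20 µM and on dose response follow-up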
PABP polyA inh – PABP poly(A) RNA binding inhibitors, primary screen, biochemical, fluorescence polarization, uHTS; Polyadenylate-binding protein 1 (Homo sapiens), P11940; calls only at 35 µM; hit rate 1% among 290,000; AID 2014, 2009;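 also: calls also rest on retests at 20 µM and on dose response follow-up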
PABP1 MLLE inh – inhibitors of PABP1 MLLE–PAM2 peptide binding, primary screen, biochemical, fluorescence polarization, FITC-PAM2, GST-MLLE; inhibition, % at 20 µM; hit rate 0.36% among 360,000; in the data active = inhibition above about 35%, passing the limit was not always enough;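 also: plate controls were DMSO wells with GST-MLLE for no effect and wells lacking GST-MLLE protein for full effect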
eIF4E-4G inh – eIF4E–eIF4G protein interaction inhibitors, primary screen, biochemical, uHTS, TR-FRET, eIF4GI fragment; TR-FRET eIF4E-eIF4GI(517-606) binding, 2 h; hit rate 0.37% among 220,000; inhibition, % at 21.7 µM; Eukaryotic translation initiation factor 4E (Mus musculus) + Eukaryotic translation …;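 active = inhibition above about 30%, limit read from the data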;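 also: 0% = full FRET control wells and 100% = background wells lacking eIF4GI fragment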
The depositor's hits bear a star; i = inactive; ? = inconclusive; nt = no result shown; + = active, no number; [ ] = remark or other dose. Unless noted, no rule for the calls is given here.

SMILES | eIF4H inh | PABP polyA inh | PABP1 MLLE inh | eIF4E-4G inh
O=C(O)c1ccccc1NS(=O)(=O)c1cccc(-n2sc3ccccc3c2=O)c1 | 46.8* | + | 11.0 | nt
C(=N\C(/N=C/c1ccco1)c1ccco1)/c1ccco1 | 102.7* | + | 12.1 | 3.2
CCOC(=O)COc1cccc2c(=O)n(CC(=O)N3CCCCC3)ccc12 | 102.8* | + | 8.8 | -10.2
CCOC(=O)CSC1=C(C#N)C(c2ccccc2F)C(C(C)=O)=C(C)N1 (configuration not stated) | 50.4* | ? | -41.7 | 0.1
CC(=O)c1c(C)[nH]c(C(=O)COC(=O)c2ccc3c(=O)n4c(nc3c2)CCC4)c1C | 1.7 | i | 8.5 | 0.3
COc1ccc(NC(=O)c2nn(C34CC5CC(CC(C5)C3)C4)cc2[N+](=O)[O-])cc1 | 11.8* | + | 7.8 | 7.8
O=C(O)c1ccc(N2C(=O)CC(SC(=NCc3ccc4c(c3)OCO4)Nc3ccc(F)cc3)C2=O)cc1 (configuration not stated) | -7.6 | i | 2.6 | 4.3
COc1ccc(/C=C/C(=O)OCC(=O)Nc2ncc(Cl)cc2Cl)cc1 | nt | nt | -1.0 | nt
CCCN1CCC(=NNC(=O)c2ccc(Br)o2)CC1 | 1.5 | i | 9.4 | 39.3*
C=CC[C@H]1C(C(=O)OCC)=CC[C@@H](c2ccccc2)N1S(=O)(=O)c1ccc(C)cc1 | nt | nt | -8.4 | nt
Cc1ccc2c(c1)N1C(=O)c3ccccc3C1C1=C(CC(C)(C)CC1=O)N2 (configuration not stated) | + | i | 10.5 | -0.3
COCCNC(=O)c1ccc(-n2c(SCc3ccncc3)nc3ccccc3c2=O)cc1 | + | + | 2.4 | 1.9
COc1cccc(Nc2nc(C(N)CCc3ccccc3)cs2)n1 (configuration not stated) | nt | nt | -16.0 | nt
CC(C)Cn1c(N)c(C(=O)COC(=O)c2cc(-c3ccccc3)nc3ccccc23)c(=O)n(C)c1=O | -2.7 | i | -20.6 | -1.4
COc1ccc(/C=C(\C#N)c2nc3ccccc3[nH]2)cc1O | -7.4 | i | -0.3 | nt
O=C(NC(C(=O)O)c1ccccc1)c1ccccc1 (configuration not stated) | -8.2 | i | -0.2 | -4.0
CC1(c2ccc(Cl)cc2Cl)NC(=O)N(CC(=O)NC2CCCCC2)C1=O (configuration not stated) | nt | nt | -2.7 | nt
COc1ccccc1N1C(=N)S/C(=C\c2ccc(-c3ccccc3C(=O)O)o2)C1=O | 58.7* | i | -88.9 | 17.4
Cc1cc(C)n2cc(CSc3nnc(N)s3)nc2n1 | -4.0 | i | 39.6* | 2.4
O=C(O)c1ccc2nc(-c3ccco3)c(-c3ccco3)nc2c1 | 98.2* | + | 50.4* | 11.6
Cn1c(=O)c2cc(NC(=S)NC3CCCCC3)ccc2n1Cc1ccc(Cl)cc1 | nt | nt | -41.4 | nt
CC(C)c1ccc(S(=O)(=O)N2CCC(C(=O)N3CCN(c4cccc(Cl)c4)CC3)CC2)cc1 | nt | nt | -0.8 | nt
COc1ccc(C(=O)Nc2ccc3oc(Cc4ccc(Cl)cc4)nc3c2)cc1OC | 3.1 | i | -8.7 | 52.8*
CC(C)(C)OC(=O)NC(Cc1ccccc1)C(=O)N1CCC(C(=O)NCC(=O)Nc2ccc(F)cc2)CC1 (configuration not stated) | ? | ? | 37.9* | nt
Cc1ccc(N2C(=O)[C@@H]3[C@H](C2=O)C2c4ccccc4C=CN2[C@@H]3C(=O)c2ccco2)cc1 (some centres not stated) | 30.8 | i | 36.8* | 1.2
SMILES | eIF4H inh | PABP polyA inh | PABP1 MLLE inh | eIF4E-4G inh
COc1cc(NC(=O)c2ccnc(N)c2)cc(C(=O)Nc2cccc(C(F)(F)F)c2)c1 | -13.2 | i | 10.5 | -4.1
CCN(CC)c1ccc(N2C(=O)CSC2=S)cc1 | 61.5* | i | -5.3 | 0.0
O=C1/C(=C/c2ccc(O)cc2)SC(=S)N1CC1CCCO1 (configuration not stated) | 96.5 | + | -128.0 | 8.7
COc1ccc2cc3c(N)c(C(=O)NCc4ccco4)sc3nc2c1 | ? | i | -12.5 | 1.4
CC(=O)C1=CCC(c2ccccc2)N(S(=O)(=O)c2ccccc2)C1 (configuration not stated) | nt | nt | -10.3 | nt
CCOC(=O)c1c(/N=C/C2=C(O)CCCC2=O)sc2c1CCCC2 | 7.2 | i | 23.6 | -0.3
CCOC(=O)CN1C(=O)S/C(=C\c2ccc(-c3ccc(C(=O)O)c(Cl)c3)o2)C1=O | 52.1* | + | -9.0 | nt
CC(O)CNc1nc2ccccc2n1CC(=O)NCCc1ccc(Cl)cc1 (configuration not stated) | 6.5 | i | -5.5 | 34.4*
CC(=O)NC1(C(F)(F)F)N=C2SCCN2C1=O (configuration not stated) | 0.7 | i | 28.0 | 0.4
Cc1ccc(S(=O)(=O)Nc2nc(C)c(NC(=O)OCCCl)s2)cc1 | 1.1 | i | 19.0 | -1.6
O=C(CCn1c(=S)oc2ccccc21)Nc1ccc(F)cc1 | 8.9* | + | 6.7 | 2.5
COc1ccc(C(=O)Nc2ccc(C(=O)Nc3cccnc3)cc2)cc1 | -12.9 | i | -11.2 | nt
CN1CCCN(Cc2ccccc2C(F)(F)F)CC1 | 5.6 | i | -4.0 | 93.8*
CC[C@H](C)[C@@H](N)C(=O)NC[C@H]1O[C@@H](n2cnc3c(=O)[nH]c(N)nc32)[C@H](O)[C@@H]1O | nt | nt | -4.9 | nt
O=C(CN1CCCCCC1)Nc1ccccc1OC(F)F | -4.7 | i | -14.1 | nt
Fc1ccc(CSc2ccc(-c3ccco3)nn2)cc1 | ? | + | 3.7 | -0.3
CC1CN(S(=O)(=O)c2cccc(C(=O)N(C)C3CCCCC3)c2)CC(C)O1 (configuration not stated) | nt | nt | -7.0 | nt
NC(=O)c1cccc(-c2ccnc3c2CC(C(=O)Nc2ccc(Cl)cc2)O3)c1 (configuration not stated) | nt | nt | -5.0 | nt
Nc1ccc2nn(-c3cccc4ccccc34)nc2c1 | 91.0* | i | -22.0 | 14.5
CCOC(=O)C1=C(O)/C(=C/c2ccc(-c3ccccc3C(=O)O)o2)SC1=Nc1ccc(C)cc1 | nt | nt | -109.9 | nt
C=CCNC(=O)COc1cc(C)ccc1C | -4.0 | i | 3.8 | 39.6*
O=C(COC(=O)c1cccc(F)c1)NC(=O)NC1CCCC1 | nt | nt | -6.5 | nt
CC(C)(C)C1CCC(=NNc2nc3ccccc3[nH]2)CC1 (configuration not stated) | 12.6 | + | -18.2 | 0.1
CC1=C(C#N)C(=O)N(C2CCS(=O)(=O)C2)C(=O)/C1=C\c1ccc(C)o1 (configuration not stated) | ? | ? | nt | 37.7*
O=C(NC(=S)Nc1ccccc1O)c1ccccc1Cl | 0.8 | i | 43.9* | -0.9
SMILES | eIF4H inh | PABP polyA inh | PABP1 MLLE inh | eIF4E-4G inh
CCCCCCCCCCCCCCCC[n+]1cccc(C(=O)N(CC)CC)c1 | 8.8 | i | -4.8 | 76.5*[fluorescence artefact?]
O=C(O)c1cccc(-n2cccc2/C=C2/NC(=O)N(Cc3ccccc3F)C2=O)c1 | 93.9* | + | 7.5 | 4.4
CCOc1ccccc1N(CC(=O)NCCSc1ccccn1)S(=O)(=O)c1ccc(C)cc1 | 85.6* | + | 5.7 | nt
Cn1nnnc1SCc1nc2scc(-c3ccc(Cl)cc3)c2c(=O)[nH]1 | 59.1* | + | -90.2 | -0.1
COc1ccc(C(=O)N2CCN(S(=O)(=O)c3ccc(C)cc3)CC2)cc1S(=O)(=O)N1CCOCC1 | -3.6 | i | -2.1 | 61.6*
O=C(NC(=S)Nc1ccc(S(=O)(=O)N2CCCCCC2)cc1)c1cccs1 | -2.5 | i | 28.4 | 3.4
CCN(CC)CCNC(=O)c1cc(-c2ccc(Br)s2)nc2ccccc12 | -8.0 | i | 0.2 | nt
CCCCCCCCCCCCCCCC[n+]1cccc2ccccc21 | 1.8 | i | -142.8 | 91.5*[fluorescence artefact?]
